MARV entry inh: inhibitors of Marburg virus binding or cell entry | 300,000 compounds, 1.8% hits | Potency, µM (doses to about 37.8 µM), hits mostly inhibitors | Marburg virus pseudotyped entry inhibition, cell reporter | AID 540276; calls by dose curve; tested in HEK293 cells
FMDV inh: foot and mouth disease virus antiviral activity. FMDV antiviral cell-based qHTS. Potency, µM (series often up to 57.9 µM), actives largely listed as inhibitors. 410,000 compounds, 1.2% hits. AID 1159524; calls by dose curve; tested in HEK293T cells; further: read-out not given here; nearly all actives have a fitted effect of over 45% in size
LASV entry inh: Lassa virus entry inhibition. 300,000 compounds, 1.2% hits. AID 540256. Lassa virus pseudotype entry inhibition, cell reporter. Potency, µM (titrated, usually from 37.9 µM), hits mostly inhibitors; calls by dose curve; tested in HEK293 cells; further: nearly all actives have a fitted effect of over 50% in size
Vaccinia mCherry: vaccinia inhibition (mCherry reporter); Vaccinia virus mCherry reporter infection, fluorescence; Potency, µM (top dose mostly 36.5 µM), most hits filed as inhibitors; 310,000 compounds, 0.63% hits; calls by dose curve; tested in A549 cells; further: nearly all actives have a fitted effect of over 35% in size
HCMV inh: inhibitors of human cytomegalovirus | 410,000 compounds, 4.5% hits | activity change, negative = inhibition, % at 57.5 µM | HFF cells, HCMV-luciferase reporter, 72 h; stronger effect = lower value; in the data active means activity change below about -60%; inconclusive means no clear call, values can overlap the other calls; inactive means above about -39%
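Compounds were evaluated in HFFs infected with an HCMV luciferase reporter virus (MOI 1 PFU/cell). Luciferase in lysates collected 72 h post infection served as the replication measure.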
VACV Venus inh: inhibitors of vaccinia virus (Venus reporter); Vaccinia virus Venus reporter expression, fluorescence; Potency, µM (highest dose often 36.5 µM), actives largely listed as inhibitors; 330,000 compounds, 0.46% hits; AID 720580; calls by dose curve; tested in A549 cells; further: nearly all actives have a fitted effect of over 30% in size
Each line names hits and unclear results; the compound was inactive in the other large screens. Most compounds without a hit are left out; they make up all but 6.5% or so of the library.

O=C1/C(=C/c2ccccc2)CN(C(=O)CCN2CCOCC2)C/C1=C\c1ccccc1	MARV entry inh inconclusive, FMDV inh 8.9µM, LASV entry inh 1.4µM, Vaccinia mCherry inconclusive, VACV Venus inh inconclusive
COc1ccc(C(=O)C2CCCN(Cc3cccn3-c3ccc(Cl)cn3)C2)c(OC)c1 (stereo not given)	MARV entry inh inconclusive, FMDV inh 20µM, LASV entry inh inconclusive, HCMV inh inconclusive
NC1=NC(c2ccc(Br)cc2)n2c(nc3ccccc32)N1 (stereo not given)	HCMV inh inconclusive
COc1ccccc1NC(=O)CSc1cn(CC(=O)N2CCCC2)c2ccccc12	none (no result: MARV entry inh)
Oc1ccc(N2CCN(c3ccnc4cc(Cl)ccc34)CC2)cc1	MARV entry inh inconclusive, Vaccinia mCherry inconclusive, HCMV inh -66
Cc1ccc(NC(=S)NCc2cccs2)cc1	MARV entry inh inconclusive, VACV Venus inh inconclusive (no result: Vaccinia mCherry)
COc1ccc(C(=O)C2CCCN(C/C=C/c3ccccc3OC)C2)c(OC)c1 (stereo not given)	MARV entry inh inconclusive, HCMV inh -61
CCCCN(CCCC)c1ncnc2nc[nH]c12	FMDV inh inconclusive, HCMV inh -91, VACV Venus inh inconclusive (no result: MARV entry inh, LASV entry inh)
COc1cc2nc(N3CCOCC3)nc(NC3CCN(Cc4ccccc4)CC3)c2cc1OC	none (no result: MARV entry inh, FMDV inh, LASV entry inh, HCMV inh)
CCc1ccc(C2N=C(N)Nc3nc4ccccc4n32)cc1 (stereo not given)	LASV entry inh inconclusive, HCMV inh -67
c1c2c(cc3sc(N4CCCCC4)nc13)OCO2	MARV entry inh inconclusive, LASV entry inh 6.3µM
CCCN(c1ccc(OCC)cc1)c1ncnc2nc[nH]c12	HCMV inh inconclusive (no result: MARV entry inh, LASV entry inh)
C=CCn1c(=NC(=O)C2COc3ccccc3O2)sc2cc(S(N)(=O)=O)ccc21 (stereo not given)	FMDV inh 32µM
C[N+](C)(C)CCC(=O)N1C/C(=C/c2ccccc2)C(=O)/C(=C\c2ccccc2)C1	MARV entry inh inconclusive, FMDV inh inconclusive, LASV entry inh inconclusive, Vaccinia mCherry inconclusive, HCMV inh -67, VACV Venus inh inconclusive
CCOC(=O)N1CCC(NC(=O)c2ccc3c(c2)N=C(CC)c2cc(C)ccc2S3)CC1	MARV entry inh inconclusive, FMDV inh inconclusive, LASV entry inh inconclusive
CCOc1ccc(NC(=S)N(CCc2c(C)[nH]c3ccc(C)cc23)Cc2ccncc2)cc1	MARV entry inh 2.3µM
COc1ccccc1C(=O)Nc1cccc(N2CCC(NCc3cnn(-c4ccccc4)n3)CC2)c1	none (no result: MARV entry inh, LASV entry inh, HCMV inh)
N#Cc1cccc(-c2nccc(NCc3cccnc3)n2)c1	none (no result: MARV entry inh, LASV entry inh, Vaccinia mCherry, HCMV inh, VACV Venus inh)
Cc1ccc(Cn2c(=O)n(CCc3ccccc3)c(=O)c3sc4ccccc4c32)cc1	LASV entry inh inconclusive
CCCC1=Nc2cc(C(=O)NC3CCCC3)ccc2Sc2ccc(C)cc21	MARV entry inh inconclusive, LASV entry inh inconclusive, HCMV inh -79
CCCC(c1nnnn1Cc1ccc(OC)cc1)N1CCN(c2ccccc2OC)CC1 (stereo not given)	MARV entry inh inconclusive, FMDV inh 35µM, LASV entry inh inconclusive (no result: Vaccinia mCherry)
C=CCc1cccc(/C=N/NC(=O)CNc2ccccc2)c1O	MARV entry inh inconclusive, LASV entry inh inconclusive, HCMV inh -99, VACV Venus inh inconclusive (no result: Vaccinia mCherry)
c1ccc2oc(-c3csc(N4CCOCC4)n3)cc2c1	MARV entry inh 7.9µM, LASV entry inh inconclusive
CCN(c1ccc(OC)cc1)c1ncnc2nc[nH]c12	HCMV inh -88 (no result: MARV entry inh, LASV entry inh)
COc1ccc(OC)c(NC(=O)c2cc3c(=O)n4cccc(C)c4nc3n2C)c1	none (no result: MARV entry inh)
COc1cc(CN(CC2CCCO2)C(=O)c2ccc(F)cc2)cc(OC)c1OC (stereo not given)	none
CCc1ccccc1N(C)C(=O)Nc1cn(CC(C)C)c(=O)c2ccccc12	none (no result: MARV entry inh)
NN=C1c2cc(S(=O)(=O)NCCO)ccc2-c2ccc(S(=O)(=O)NCCO)cc21	none (no result: MARV entry inh, FMDV inh, LASV entry inh, HCMV inh)
Cc1ccc(-n2nc(C(=O)N3CCCCC3)c(=O)n(C)c2=O)cc1	none (no result: MARV entry inh)
CC(=O)Nc1ccc(NC(=O)C2(c3cccs3)CCOCC2)cc1	LASV entry inh inconclusive, HCMV inh active (no result: MARV entry inh)
NNC(=O)c1cccc(COc2ccc3c(c2)CCC3)c1	MARV entry inh inconclusive, FMDV inh 13µM, LASV entry inh 2.1µM
O=C(/C=C/c1ccccc1)CCN1CCOCC1	MARV entry inh inconclusive, FMDV inh inconclusive, LASV entry inh inconclusive, Vaccinia mCherry 10µM, VACV Venus inh inconclusive
O=C(NCC1Cc2cccc(-c3cnccn3)c2O1)C1COc2ccccc2O1 (stereo not given)	none (no result: MARV entry inh, LASV entry inh, HCMV inh)
CCC1=Nc2cc(C(=O)NCc3ccco3)ccc2Sc2ccc(C)cc21	LASV entry inh inconclusive, HCMV inh -75, VACV Venus inh inconclusive
COC(=O)[C@@H]1[C@@H](CO)[C@@H]2Cn3c(ccc(Br)c3=O)[C@H]1N2C(=O)CN(C)C	none (no result: MARV entry inh, FMDV inh, LASV entry inh, Vaccinia mCherry, VACV Venus inh)
O=C(CC(=O)NCc1ccc(Cl)cc1)NCc1ccccc1	none (no result: MARV entry inh, LASV entry inh, Vaccinia mCherry, VACV Venus inh)
c1ccc(OCCSc2nnc3sc4ccccc4n23)cc1	MARV entry inh 2.1µM, LASV entry inh 10µM, HCMV inh inconclusive (no result: FMDV inh)
CCCCC[n+]1ccn(C2=C([O-])c3ccccc3C(=O)/C2=N\S(=O)(=O)c2ccccc2)c1	MARV entry inh 22µM, FMDV inh inconclusive, LASV entry inh inconclusive, Vaccinia mCherry inconclusive, HCMV inh -77, VACV Venus inh inconclusive
COc1cccc(OCCSc2nnc3sc4ccccc4n23)c1	LASV entry inh inconclusive (no result: Vaccinia mCherry)
CO/N=C/C(=N\Nc1ccc(OC)cc1)C(=O)c1ccc(OC)cc1	MARV entry inh inconclusive, LASV entry inh 11µM (no result: Vaccinia mCherry)
Cc1cc(-c2nn(-c3ccccc3F)cc2CN2CCCC(CO)C2)c(C)s1 (stereo not given)	MARV entry inh 5.6µM, LASV entry inh inconclusive, Vaccinia mCherry inconclusive, HCMV inh -86
NC12CC3CC(CC(C3)C1)C2	MARV entry inh inconclusive
CCCC[n+]1ccn(-c2nc3ccccc3nc2[N-]S(=O)(=O)c2ccccc2)c1	LASV entry inh inconclusive (no result: FMDV inh)
COc1cc(CN(C(C)=O)c2ccccc2C(=O)O)ccc1[N+](=O)[O-]	HCMV inh -63
CCC1CN(CCNC(=O)c2cscn2)Cc2cc(OC)ccc2O1 (stereo not given)	none (no result: MARV entry inh, LASV entry inh, HCMV inh)
C=CCc1cccc(/C=N/NC(=O)CCCNc2ccc(C)cc2)c1O	MARV entry inh inconclusive, LASV entry inh inconclusive, Vaccinia mCherry 13µM, VACV Venus inh inconclusive
COc1ccc(Cn2nnnc2C(c2ccccc2Cl)N2CCN(C)CC2)cc1 (stereo not given)	HCMV inh -63 (no result: Vaccinia mCherry)
C[C@@H]1CC[C@H]2C(=O)N(Cc3ccccc3)C[C@H](O)CN2[C@H]1c1ccc(Br)cc1	none (no result: FMDV inh, LASV entry inh, Vaccinia mCherry, HCMV inh, VACV Venus inh)
C/C(=C\c1ccccc1)C(=O)NCCN1CCOCC1	none (no result: MARV entry inh, LASV entry inh)
Cc1ccccc1NC(=S)NCc1cccs1	MARV entry inh inconclusive (no result: Vaccinia mCherry)

Compound activity (PubChem)
